According to PubChem BioAssay (NCI):
The panel holds about 83,000 compounds, 20% with a hit somewhere; the sample as a whole holds those more often.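 The test compound was applied at a single concentration to cells in 96-well plates for 48 hours, and percent growth was recorded.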 Calls of active or inactive are those of the source. Rule for the calls: active = growth percent below 10; inactive = the rest.

How the values were obtained:
Assay in all cases: NCI-60 one-dose screen, 48 h (100 = growth as untreated, 0 = no growth, -100 = all killed)
Details in all cases: 10 µM unless noted
T-47D breast = test system: T-47D breast
BT-549 breast = test system: BT-549 breast
MDA-MB-435 melanoma = test system: MDA-MB-435 melanoma
SW-620 colon = test system: SW-620 colon
HCT-116 colon = test system: HCT-116 colon
HCC-2998 colon = test system: HCC-2998 colon
KM12 colon = test system: KM12 colon
MCF7 breast = test system: MCF7 breast

Measured: growth

O=c1c2cc(Cl)ccc2oc2ccc(OCCCCCN3CCCCC3)cc12
active: MDA-MB-435 melanoma -24%
inactive: T-47D breast 60.1% | BT-549 breast 64.6% | SW-620 colon 33.7% | HCT-116 colon 11.5% | HCC-2998 colon 74.7% | KM12 colon 65%

O=C1N(Cc2ccccc2Cl)c2ccccc2C12NN=C(c1ccccc1)S2 (stereo unspecified)
inactive: T-47D breast 72.3% | BT-549 breast 70% | MDA-MB-435 melanoma 68.5% | SW-620 colon 47.6% | HCT-116 colon 43% | HCC-2998 colon 73.7% | KM12 colon 50.8%

COc1ccc(-c2nn(C(=O)NCCN(C)C)cc2-c2ccncc2)cc1Cl
active: MDA-MB-435 melanoma -25.3%
inactive: T-47D breast 37.1% | BT-549 breast 58.6% | SW-620 colon 30.5% | HCC-2998 colon 76.4% | KM12 colon 43.3%

O=C(NNC(=O)c1cccc(Cl)c1)c1ccccc1
inactive: T-47D breast 103% | BT-549 breast 111% | MDA-MB-435 melanoma 103% | MCF7 breast 105% | HCT-116 colon 107% | HCC-2998 colon 105% | KM12 colon 111%

COc1ccc(/C=C(\C#N)c2cc(OC)c(OC)c(OC)c2)cc1
inactive: T-47D breast 55.7% | BT-549 breast 27.3% | SW-620 colon 29.7% | HCC-2998 colon 21.7%
active: MDA-MB-435 melanoma 0.449% | HCT-116 colon 1.54% | KM12 colon 6.76%

CC(=O)Nc1c(Br)cc2c(c1Br)Cc1cc(Br)ccc1-2
inactive: T-47D breast 38.9% | BT-549 breast 77.3% | MDA-MB-435 melanoma 69.3% | SW-620 colon 41.7% | HCT-116 colon 46.6% | HCC-2998 colon 102% | KM12 colon 59.6%

CCOC(OCC)c1cnc2nc(NC(C)=O)[nH]c(=O)c2n1
inactive: T-47D breast 99.9% | BT-549 breast 112% | MDA-MB-435 melanoma 105% | SW-620 colon 103% | HCT-116 colon 102% | HCC-2998 colon 107% | KM12 colon 108%

COc1ccc(C(=O)OC2C(OC3C(O)COC(O[C@H]4C[C@H]5[C@@H]6CC=C7C[C@@H](O)CC[C@]7(C)[C@H]6CC[C@]5(C)[C@H]4[C@H](C)C(=O)CCC(C)C)C3OC(N)=O)OCC(O)C2O)cc1 (stereo partly specified)
inactive: HCC-2998 colon 52.7% | KM12 colon 27.4%
active: T-47D breast 1.19% | BT-549 breast -2.62% | MDA-MB-435 melanoma -63% | SW-620 colon -62.1% | HCT-116 colon -7.43%

c1ccc(-c2ccc(-c3ccccc3)[nH]2)cc1
inactive: T-47D breast 89.6% | BT-549 breast 99.8% | MDA-MB-435 melanoma 97.9% | SW-620 colon 105% | HCC-2998 colon 99.9% | KM12 colon 97%

COc1ccc2nc(-c3ccc(-c4noc(-c5ccc(Cl)cc5)n4)cc3)[nH]c2c1
inactive: T-47D breast 67.3% | MDA-MB-435 melanoma 60.2% | SW-620 colon 49.6% | MCF7 breast 46.4% | HCT-116 colon 51.3% | HCC-2998 colon 93.6% | KM12 colon 53.3%

Cc1ccc(NC(=O)c2cc(NCc3cc(O)ccc3O)ccc2O)cc1
inactive: T-47D breast 75.6% | BT-549 breast 63.8% | MDA-MB-435 melanoma 106% | MCF7 breast 75.7% | HCT-116 colon 97% | HCC-2998 colon 106% | KM12 colon 91%

O/N=C/c1ccncc1
inactive: T-47D breast 97.3% | BT-549 breast 117% | MDA-MB-435 melanoma 100% | HCT-116 colon 118% | HCC-2998 colon 102% | KM12 colon 105%

CC1=CCC2C1CC=C(C)C(CC[C@H]1[C@@](C)(O)CCC3OC(C)(C)[C@H](OC(=O)c4ccccc4)CC[C@@]31C)C2(C)C (stereo partly specified)
inactive: T-47D breast 74.4% | BT-549 breast 106% | MDA-MB-435 melanoma 86.8% | MCF7 breast 74.9% | HCT-116 colon 51.5% | HCC-2998 colon 97.9% | KM12 colon 98.9%

COc1ccccc1/C=C/C(=O)CCC(=O)O
inactive: T-47D breast 93.1% | BT-549 breast 113% | MDA-MB-435 melanoma 108% | MCF7 breast 102% | HCC-2998 colon 114% | KM12 colon 114%

COc1cc(/C=C/c2cc(/C=C/c3ccc(O)c(OC)c3)n(C(=O)Nc3ccc(F)c(Cl)c3)n2)ccc1O
active: T-47D breast 2.29% | BT-549 breast -24.2% | MDA-MB-435 melanoma -25.9% | MCF7 breast 2.06% | HCT-116 colon 2.15% | HCC-2998 colon 9.75% | KM12 colon 0.0776%

COc1cc2ccc(C(C)=O)cc2cc1OC
inactive: T-47D breast 93.1% | BT-549 breast 90.8% | SW-620 colon 98.5% | MCF7 breast 97.9% | HCT-116 colon 103% | KM12 colon 105%

COc1ccc2c(c1)sc1nc(-c3ccccc3)c(-c3cccc4ccccc34)n12
inactive: T-47D breast 60.5% | SW-620 colon 27.8% | MCF7 breast 27.7% | HCT-116 colon 18.6% | KM12 colon 15.7%
active: MDA-MB-435 melanoma -49.4% | HCC-2998 colon -26.8%

CN1CCCN(CCNc2nccc(-c3c(-c4cccc(O)c4)nc4sccn34)n2)S1(=O)=O
inactive: T-47D breast 60.7% | MDA-MB-435 melanoma 11% | SW-620 colon 71% | MCF7 breast 74.1% | HCT-116 colon 21.2% | HCC-2998 colon 74.8% | KM12 colon 64.8%
